Laboratory results from paper PMC4552634, “A New Set of Chemical Starting Points with Plasmodium falciparum Transmission-Blocking Potential for Antimalarial Drug Discovery” (PLoS ONE, 2015).
Hit rate of the full screen: of about 13,000 compounds, about 3,200 (25%) showed an effect of 50% or more. This is one part of the list.

Test system: P. falciparum stage V gametocytes
Set-up: BacTiter-Glo ATP luminescence viability of purified stage V gametocytes in 384-well plates, per cent inhibition versus DMSO
Conditions: 48 h, 5 µM; inhibitor

In order of rising “% Inhibition” value:
1. CCc1cc2c(cc1CC)CC(NC[C@@H](O)c1ccc(O)c3[nH]c(=O)ccc13)C2 [TCMDC-138894]  -46.2%
2. Clc1ccc2c(N3CCCNCC3)ccnc2c1 [TCMDC-124813]  -27.2%
3. CC(C)(C)Nc1nc(Nc2cccc([N+](=O)[O-])c2)nc(-n2ccnc2)n1 [TCMDC-123695]  -24.43%
4. COc1ccc2nccc([C@@H](O)CN3CCC(NC(=O)C(c4ccsc4)N4CCN(c5ccccc5OC)CC4)CC3)c2c1 (stereo partly shown) [TCMDC-140994]  -19.96%
5. Cc1c(Cc2ccccc2Br)cnc2nc(N)nc(N)c12 [TCMDC-137244]  -16.64%
6. CCc1ccccc1N=C1c2c(cccc2[N+](=O)[O-])C(=O)C1C(C)=O (stereo not shown) [TCMDC-125760]  -10.56%
7. Cc1cc(CNCCCCCCCNCc2ccc(Cl)cc2)ccc1O [TCMDC-140417]  -6.741%
8. CCCCCC(C)C(C)c1cc(O)c2c(c1)OC(C)(C)C=C2c1cc[n+]([O-])cc1 (stereo not shown) [TCMDC-131349]  -5.463%
9. Cc1ccc(Oc2c(-c3ccccc3CN3CCCC3CN(C)C)cnn(C)c2=O)cn1 (stereo not shown) [TCMDC-135100]  -4.022%
10. CCCCCCC(C)c1cc(O)c2c(c1)OC(C)(C)C=C2c1ccncc1 (stereo not shown) [TCMDC-131636]  -3.085%
11. O=C(CCc1cnc[nH]1)Nc1cccc(-c2cccc(-c3nc4ccc(C(F)(F)F)cc4[nH]3)c2)c1 [TCMDC-132157]  -1.759%
12. CC1(C)NC(N)=NC(=N)N1OCC1CCCCC1 [TCMDC-131616]  -0.7745%
13. CC(C)C[C@@H](NC(=O)NC1CCC(CCN2C3CCC2CC(OC(=O)C(CO)c2ccccc2)C3)CC1)C(O)(c1ccccc1)c1ccccc1 (stereo partly shown) [TCMDC-136459]  3.057%
14. CC(C)NCc1ccc(-c2cccc(-c3nc4ccc(F)cc4[nH]3)c2)cc1 [TCMDC-132737]  4.072%
15. O=C(NCCCCCCNCc1ccc(-c2ccccc2)cc1)Nc1ccc(Cl)c(Cl)c1 [TCMDC-140706]  4.226%
16. O=C1COc2ccc3ccccc3c21 [TCMDC-123508]  4.476%
17. CC1CCCC(C)N1C[C@@H](O)CNS(=O)(=O)c1cccc(C(F)(F)F)c1 (stereo partly shown) [TCMDC-134258]  4.939%
18. N#Cc1ccc(N2CCN(Cc3ccc(-c4cccc(-c5nc6ccccc6[nH]5)c4)cc3)CC2)nc1.O=C(O)C(F)(F)F [TCMDC-133918]  6.117%
19. Cc1cccc2nc(-c3ccc(-c4ccc(NC(=O)NCc5ccccc5)cc4)s3)[nH]c12 [TCMDC-133156]  6.679%
20. N#Cc1ccc2c(c1)CN(CCCCNC(=O)c1ccc(-c3ccccc3)cc1)CC2 [TCMDC-139091]  8.247%
21. Cc1cnc(Nc2cccnc2)nc1Nc1ccccc1C(=O)NC(C)C [TCMDC-134207]  8.943%
22. COC(=O)/C=C/c1ccc(CC(C)NCC(O)c2cccc(Br)c2)cc1 (stereo not shown) [TCMDC-131443]  13.24%
23. CC(C#N)Cc1ccc(-c2cnc(N)c3cc(-c4ccnc(N)n4)ccc23)cc1 (stereo not shown) [TCMDC-134547]  15.83%
24. O=C(Nc1ccc(CN2CCN(S(=O)(=O)c3ccc(Cl)s3)CC2)cc1)c1cccs1 [TCMDC-136320]  18.17%
25. COc1cc(CCNCC(O)c2ccc([N+](=O)[O-])c(OCc3ccccc3)c2)cc(OC)c1OC (stereo not shown) [TCMDC-132008]  19.76%
26. CCCCC([C@@H](Cc1ccc2ccccc2c1)C(=O)N[C@H](C(=O)NC)C(C)(C)C)N(O)C=O (stereo partly shown) [TCMDC-140405]  29.38%
27. CNc1cc(-c2ccc3ccnc(N)c3c2)nc(N)n1.O=CO [TCMDC-136539]  29.83%
28. CC(=O)OC[C@H]1O[C@@H](C#Cc2ccccc2)[C@H](OC(C)=O)[C@@H](OC(C)=O)[C@@H]1OC(C)=O [TCMDC-131801]  35.52%
29. O=[N+]([O-])c1ccc(Nc2nc(N/N=C/c3cccc(O)c3)nc(N3CCCC3)n2)cc1 [TCMDC-123855]  36.76%
30. Cc1[nH]c(C)c(-c2ccc(OCCOc3ccc(C(F)(F)F)cn3)cc2)c(=O)c1Br [TCMDC-135554]  40.45%
31. Nc1ccc(-c2ccc3ccnc(N)c3c2)cn1 [TCMDC-133428]  40.89%
32. Cc1cc(CNCCCCCCNCc2ccc(Cl)cc2)ccc1O [TCMDC-140414]  43.51%
33. Nc1nccc2ccc(-c3cccc(O)c3)cc12 [TCMDC-136758]  44.67%
34. Cc1cc(CNCCCCCNCc2ccc(Cl)cc2)ccc1O [TCMDC-140411]  48.45%
35. CSc1nccc(-c2ccc3ccnc(N)c3c2)n1 [TCMDC-136641]  63.58%
36. CCNCc1cccc(-c2ccc3ccnc(N)c3c2)c1 [TCMDC-136869]  65.98%
37. Cc1[nH]c(C)c(-c2ccc(Oc3ccc(C(F)(F)F)cc3)cc2)c(=O)c1Br [TCMDC-137406]  68.39%
38. CCn1cnc2c(Nc3cccc([N+](=O)[O-])c3)nc(N3CCC(N4CCCCC4)CC3)nc21 [TCMDC-124437]  69.16%
39. CNCc1cccc(-c2ccc3ccnc(N)c3c2)c1 [TCMDC-136794]  70.03%
40. N#Cc1ccc(CNCCCCCCCNCc2ccc(-c3ccccc3)cc2)cc1 [TCMDC-140407]  71.46%
41. Cc1[nH]c(C)c(-c2ccc(Nc3ccc(C(F)(F)F)cn3)cc2)c(=O)c1Br [TCMDC-135546]  74.1%
42. CCCCCCC(C)c1cc(OCCN(CC)CC)c2c(c1)OC(C)(C)C=C2c1ccncc1 (stereo not shown) [TCMDC-131641]  78.51%
43. Cc1[nH]c(C)c(-c2ccc(C(F)(F)F)cc2)c(=O)c1Br [TCMDC-137429]  90.2%
44. CNCc1ccc(-c2ccc3ccnc(N)c3c2)cc1 [TCMDC-136789]  95.61%
45. Cc1cc(CNCCCCCCNCc2ccc(-c3ccccc3)cc2)ccc1O [TCMDC-140412]  99.09%
46. Cc1cc(CNCCCCCCCNCc2ccc(-c3ccccc3)cc2)ccc1O [TCMDC-140415]  101%
